{"source": "ChEMBL document CHEMBL2218924", "about": "“A broad activity screen in support of a chemogenomic map for kinase signalling research and drug discovery” (Biochem J, 2013)", "key": {"[1]": {"molecular_target": "T1, Ephrin type-A receptor 3 (Homo sapiens) (UniProt P29320)", "T1 sequence (whole entry)": "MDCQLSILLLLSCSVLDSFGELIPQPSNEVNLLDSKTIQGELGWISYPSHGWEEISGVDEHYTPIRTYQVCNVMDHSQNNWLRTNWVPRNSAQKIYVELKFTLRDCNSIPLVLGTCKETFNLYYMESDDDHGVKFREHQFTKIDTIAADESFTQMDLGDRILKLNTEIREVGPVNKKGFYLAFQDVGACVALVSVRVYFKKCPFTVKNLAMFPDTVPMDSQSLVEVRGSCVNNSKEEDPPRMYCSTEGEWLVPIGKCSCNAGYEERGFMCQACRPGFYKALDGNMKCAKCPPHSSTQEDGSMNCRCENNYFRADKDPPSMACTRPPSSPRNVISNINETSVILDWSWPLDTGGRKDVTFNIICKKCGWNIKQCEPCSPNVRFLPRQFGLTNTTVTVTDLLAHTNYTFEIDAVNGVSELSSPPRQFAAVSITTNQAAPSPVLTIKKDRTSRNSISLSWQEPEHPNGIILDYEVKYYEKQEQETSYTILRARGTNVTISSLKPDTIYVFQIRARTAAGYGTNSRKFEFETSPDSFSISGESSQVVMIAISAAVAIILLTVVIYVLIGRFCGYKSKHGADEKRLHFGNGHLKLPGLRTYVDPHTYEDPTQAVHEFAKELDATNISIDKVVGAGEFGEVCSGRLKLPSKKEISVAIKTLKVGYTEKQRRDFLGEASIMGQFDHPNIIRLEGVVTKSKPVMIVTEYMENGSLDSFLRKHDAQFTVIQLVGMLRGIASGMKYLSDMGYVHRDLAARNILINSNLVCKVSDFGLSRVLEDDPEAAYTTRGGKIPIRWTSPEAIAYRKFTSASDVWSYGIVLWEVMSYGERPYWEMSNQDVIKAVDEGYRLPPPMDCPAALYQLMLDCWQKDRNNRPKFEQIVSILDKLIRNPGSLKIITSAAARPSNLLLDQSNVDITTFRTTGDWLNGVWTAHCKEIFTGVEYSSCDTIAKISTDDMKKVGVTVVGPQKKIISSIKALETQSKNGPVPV", "conditions": "at 10 µM"}, "[2]": {"molecular_target": "Ephrin type-A receptor 4 (Homo sapiens) (UniProt P54764)", "conditions": "at 10 µM"}, "[3]": {"molecular_target": "Ephrin type-A receptor 5 (Homo sapiens) (UniProt P54756)", "sequence (P54756 whole entry)": "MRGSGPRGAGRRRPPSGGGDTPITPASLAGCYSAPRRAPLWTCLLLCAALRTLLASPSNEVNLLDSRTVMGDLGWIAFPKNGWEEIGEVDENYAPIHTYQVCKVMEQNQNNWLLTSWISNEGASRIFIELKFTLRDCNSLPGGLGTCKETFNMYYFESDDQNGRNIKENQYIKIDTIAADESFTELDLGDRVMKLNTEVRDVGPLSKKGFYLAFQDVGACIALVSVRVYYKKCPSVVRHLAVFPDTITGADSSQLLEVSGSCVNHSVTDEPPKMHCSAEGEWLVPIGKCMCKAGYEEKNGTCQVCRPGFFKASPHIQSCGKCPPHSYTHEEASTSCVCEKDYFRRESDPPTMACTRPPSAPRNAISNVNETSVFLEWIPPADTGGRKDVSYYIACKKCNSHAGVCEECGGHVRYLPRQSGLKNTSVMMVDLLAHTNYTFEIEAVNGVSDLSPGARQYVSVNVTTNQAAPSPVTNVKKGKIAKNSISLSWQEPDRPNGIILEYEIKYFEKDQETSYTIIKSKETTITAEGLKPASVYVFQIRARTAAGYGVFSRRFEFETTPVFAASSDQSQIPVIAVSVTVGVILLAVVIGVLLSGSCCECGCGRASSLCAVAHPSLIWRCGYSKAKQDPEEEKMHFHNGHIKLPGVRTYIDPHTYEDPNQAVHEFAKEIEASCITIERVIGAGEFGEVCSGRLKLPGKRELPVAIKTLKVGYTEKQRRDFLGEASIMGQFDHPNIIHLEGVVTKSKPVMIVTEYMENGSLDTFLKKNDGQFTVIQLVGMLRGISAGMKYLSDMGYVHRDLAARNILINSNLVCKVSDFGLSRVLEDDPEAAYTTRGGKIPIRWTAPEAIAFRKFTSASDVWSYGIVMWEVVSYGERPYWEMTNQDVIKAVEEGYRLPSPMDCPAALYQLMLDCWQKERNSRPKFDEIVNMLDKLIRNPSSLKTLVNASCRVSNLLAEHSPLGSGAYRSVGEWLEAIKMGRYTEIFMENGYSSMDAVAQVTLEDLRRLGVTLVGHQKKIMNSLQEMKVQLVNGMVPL", "conditions": "at 1 µM"}, "[4]": {"molecular_target": "Ephrin type-A receptor 5 (Homo sapiens) (UniProt P54756)", "conditions": "at 10 µM"}, "[5]": {"molecular_target": "Ephrin type-A receptor 7 (Homo sapiens) (UniProt Q15375)", "sequence (Q15375 28-998 limits assumed)": "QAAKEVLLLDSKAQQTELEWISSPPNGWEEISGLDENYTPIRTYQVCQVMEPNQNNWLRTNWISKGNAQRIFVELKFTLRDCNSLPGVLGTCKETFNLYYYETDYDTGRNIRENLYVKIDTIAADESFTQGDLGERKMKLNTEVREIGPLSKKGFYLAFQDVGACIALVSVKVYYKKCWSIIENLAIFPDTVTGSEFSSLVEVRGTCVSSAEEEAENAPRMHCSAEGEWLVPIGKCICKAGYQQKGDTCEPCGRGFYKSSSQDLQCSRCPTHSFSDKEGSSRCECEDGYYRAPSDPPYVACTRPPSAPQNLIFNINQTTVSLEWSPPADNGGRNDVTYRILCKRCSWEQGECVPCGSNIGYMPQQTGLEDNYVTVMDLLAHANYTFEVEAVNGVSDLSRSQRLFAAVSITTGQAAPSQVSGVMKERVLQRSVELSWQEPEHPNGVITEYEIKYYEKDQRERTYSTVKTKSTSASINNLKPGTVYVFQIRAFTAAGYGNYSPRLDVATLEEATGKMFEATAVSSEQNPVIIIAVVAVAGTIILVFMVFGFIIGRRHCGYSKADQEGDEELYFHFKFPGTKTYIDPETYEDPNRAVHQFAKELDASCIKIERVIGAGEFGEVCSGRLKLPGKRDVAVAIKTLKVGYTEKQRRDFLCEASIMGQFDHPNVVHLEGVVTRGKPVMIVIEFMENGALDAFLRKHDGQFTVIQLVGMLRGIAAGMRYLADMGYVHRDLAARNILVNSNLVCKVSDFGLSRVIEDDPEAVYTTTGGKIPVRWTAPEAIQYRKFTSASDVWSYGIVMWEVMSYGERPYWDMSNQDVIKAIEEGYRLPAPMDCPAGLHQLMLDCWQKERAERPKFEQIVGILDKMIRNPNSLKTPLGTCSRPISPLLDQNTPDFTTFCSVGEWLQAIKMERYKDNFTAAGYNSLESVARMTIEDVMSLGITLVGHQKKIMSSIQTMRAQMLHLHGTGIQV", "conditions": "at 1 µM"}, "[6]": {"molecular_target": "Ephrin type-A receptor 7 (Homo sapiens) (UniProt Q15375)", "conditions": "at 10 µM"}, "[7]": {"molecular_target": "T2, Ephrin type-A receptor 8 (Homo sapiens) (UniProt P29322)", "T2 sequence (whole entry)": "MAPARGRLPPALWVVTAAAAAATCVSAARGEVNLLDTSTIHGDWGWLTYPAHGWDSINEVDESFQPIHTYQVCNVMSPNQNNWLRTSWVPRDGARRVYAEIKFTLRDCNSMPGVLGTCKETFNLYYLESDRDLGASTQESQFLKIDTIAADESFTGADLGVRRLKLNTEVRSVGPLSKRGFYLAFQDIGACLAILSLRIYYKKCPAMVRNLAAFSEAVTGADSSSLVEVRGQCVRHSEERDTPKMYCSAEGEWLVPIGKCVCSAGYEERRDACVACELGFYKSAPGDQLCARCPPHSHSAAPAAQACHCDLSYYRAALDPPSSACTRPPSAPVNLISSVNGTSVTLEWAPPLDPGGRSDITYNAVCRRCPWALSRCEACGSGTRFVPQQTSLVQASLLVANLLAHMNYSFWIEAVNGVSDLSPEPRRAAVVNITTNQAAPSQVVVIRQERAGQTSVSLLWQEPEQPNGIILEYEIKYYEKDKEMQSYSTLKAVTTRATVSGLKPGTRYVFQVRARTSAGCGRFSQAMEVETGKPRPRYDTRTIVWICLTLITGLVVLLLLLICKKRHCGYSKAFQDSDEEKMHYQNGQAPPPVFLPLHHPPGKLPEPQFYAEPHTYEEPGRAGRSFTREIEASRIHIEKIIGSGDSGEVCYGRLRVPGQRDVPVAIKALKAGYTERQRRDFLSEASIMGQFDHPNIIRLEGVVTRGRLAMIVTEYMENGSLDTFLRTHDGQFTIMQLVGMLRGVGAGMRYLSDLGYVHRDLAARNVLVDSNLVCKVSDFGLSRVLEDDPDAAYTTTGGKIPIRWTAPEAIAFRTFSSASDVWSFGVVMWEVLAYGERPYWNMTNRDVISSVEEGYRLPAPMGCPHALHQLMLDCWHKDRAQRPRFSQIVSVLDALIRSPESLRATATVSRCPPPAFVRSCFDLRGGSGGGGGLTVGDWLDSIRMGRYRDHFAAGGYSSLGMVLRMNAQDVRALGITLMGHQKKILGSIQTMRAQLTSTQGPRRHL", "conditions": "at 1 µM"}, "[8]": {"molecular_target": "T2, Ephrin type-A receptor 8 (Homo sapiens)", "conditions": "at 10 µM"}, "[9]": {"molecular_target": "T3, Ephrin type-B receptor 1 (Homo sapiens) (UniProt P54762)", "T3 sequence (whole entry)": "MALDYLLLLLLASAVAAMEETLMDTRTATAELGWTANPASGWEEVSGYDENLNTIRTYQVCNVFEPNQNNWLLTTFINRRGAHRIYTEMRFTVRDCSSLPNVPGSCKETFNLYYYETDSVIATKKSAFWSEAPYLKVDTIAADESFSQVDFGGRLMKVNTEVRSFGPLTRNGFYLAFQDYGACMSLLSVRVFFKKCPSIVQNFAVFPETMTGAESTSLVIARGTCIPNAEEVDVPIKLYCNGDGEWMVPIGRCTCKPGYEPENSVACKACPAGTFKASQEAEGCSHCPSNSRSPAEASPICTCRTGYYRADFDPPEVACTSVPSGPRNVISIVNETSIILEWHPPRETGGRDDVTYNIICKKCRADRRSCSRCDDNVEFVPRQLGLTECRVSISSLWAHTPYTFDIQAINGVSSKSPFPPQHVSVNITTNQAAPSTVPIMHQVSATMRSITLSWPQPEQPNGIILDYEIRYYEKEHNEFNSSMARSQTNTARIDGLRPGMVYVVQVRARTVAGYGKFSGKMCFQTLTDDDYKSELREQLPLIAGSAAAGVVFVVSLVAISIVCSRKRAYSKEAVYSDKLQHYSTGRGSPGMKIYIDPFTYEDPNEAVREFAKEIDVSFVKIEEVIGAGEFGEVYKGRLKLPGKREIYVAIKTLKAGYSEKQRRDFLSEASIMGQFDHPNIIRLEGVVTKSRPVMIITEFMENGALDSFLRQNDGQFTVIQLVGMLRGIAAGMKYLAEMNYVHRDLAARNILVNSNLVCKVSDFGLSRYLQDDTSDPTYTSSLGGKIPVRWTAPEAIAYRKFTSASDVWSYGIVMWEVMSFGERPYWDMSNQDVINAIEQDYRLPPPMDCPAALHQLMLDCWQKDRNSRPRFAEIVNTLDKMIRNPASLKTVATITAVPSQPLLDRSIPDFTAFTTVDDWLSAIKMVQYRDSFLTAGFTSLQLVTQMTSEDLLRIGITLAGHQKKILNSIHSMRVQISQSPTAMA", "conditions": "at 1 µM"}, "[10]": {"molecular_target": "T3, Ephrin type-B receptor 1 (Homo sapiens)", "conditions": "at 10 µM"}, "[11]": {"molecular_target": "T4, Ephrin type-B receptor 4 (Homo sapiens) (UniProt P54760)", "T4 sequence (whole entry)": "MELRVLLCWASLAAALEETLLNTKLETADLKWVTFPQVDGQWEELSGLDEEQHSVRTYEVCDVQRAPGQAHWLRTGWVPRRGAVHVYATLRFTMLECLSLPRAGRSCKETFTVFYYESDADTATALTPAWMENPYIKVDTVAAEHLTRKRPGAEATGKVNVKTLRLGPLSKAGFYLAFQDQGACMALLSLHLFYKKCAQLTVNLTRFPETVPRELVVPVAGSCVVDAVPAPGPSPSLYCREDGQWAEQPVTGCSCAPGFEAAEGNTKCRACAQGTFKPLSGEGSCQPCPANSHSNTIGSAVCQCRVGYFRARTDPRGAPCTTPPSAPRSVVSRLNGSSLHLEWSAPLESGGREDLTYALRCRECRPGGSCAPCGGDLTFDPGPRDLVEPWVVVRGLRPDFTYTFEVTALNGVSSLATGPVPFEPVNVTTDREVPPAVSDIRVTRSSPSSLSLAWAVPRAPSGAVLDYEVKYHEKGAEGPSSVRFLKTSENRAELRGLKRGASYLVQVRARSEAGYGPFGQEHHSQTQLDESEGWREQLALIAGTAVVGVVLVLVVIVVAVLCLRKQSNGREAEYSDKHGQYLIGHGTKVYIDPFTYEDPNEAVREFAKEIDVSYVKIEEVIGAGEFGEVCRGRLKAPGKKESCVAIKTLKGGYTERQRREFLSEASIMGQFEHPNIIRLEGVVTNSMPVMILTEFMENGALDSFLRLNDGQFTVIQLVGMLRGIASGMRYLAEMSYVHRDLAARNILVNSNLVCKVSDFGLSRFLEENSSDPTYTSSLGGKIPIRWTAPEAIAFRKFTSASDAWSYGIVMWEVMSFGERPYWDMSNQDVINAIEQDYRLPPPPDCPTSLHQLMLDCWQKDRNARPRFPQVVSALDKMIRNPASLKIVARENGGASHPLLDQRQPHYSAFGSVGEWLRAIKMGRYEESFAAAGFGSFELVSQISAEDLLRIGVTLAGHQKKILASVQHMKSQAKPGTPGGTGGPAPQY", "conditions": "at 1 µM"}, "[12]": {"molecular_target": "T4, Ephrin type-B receptor 4 (Homo sapiens)", "conditions": "at 10 µM"}, "[13]": {"molecular_target": "Receptor tyrosine-protein kinase erbB-4 (Homo sapiens) (UniProt Q15303)", "sequence (Q15303 whole entry)": "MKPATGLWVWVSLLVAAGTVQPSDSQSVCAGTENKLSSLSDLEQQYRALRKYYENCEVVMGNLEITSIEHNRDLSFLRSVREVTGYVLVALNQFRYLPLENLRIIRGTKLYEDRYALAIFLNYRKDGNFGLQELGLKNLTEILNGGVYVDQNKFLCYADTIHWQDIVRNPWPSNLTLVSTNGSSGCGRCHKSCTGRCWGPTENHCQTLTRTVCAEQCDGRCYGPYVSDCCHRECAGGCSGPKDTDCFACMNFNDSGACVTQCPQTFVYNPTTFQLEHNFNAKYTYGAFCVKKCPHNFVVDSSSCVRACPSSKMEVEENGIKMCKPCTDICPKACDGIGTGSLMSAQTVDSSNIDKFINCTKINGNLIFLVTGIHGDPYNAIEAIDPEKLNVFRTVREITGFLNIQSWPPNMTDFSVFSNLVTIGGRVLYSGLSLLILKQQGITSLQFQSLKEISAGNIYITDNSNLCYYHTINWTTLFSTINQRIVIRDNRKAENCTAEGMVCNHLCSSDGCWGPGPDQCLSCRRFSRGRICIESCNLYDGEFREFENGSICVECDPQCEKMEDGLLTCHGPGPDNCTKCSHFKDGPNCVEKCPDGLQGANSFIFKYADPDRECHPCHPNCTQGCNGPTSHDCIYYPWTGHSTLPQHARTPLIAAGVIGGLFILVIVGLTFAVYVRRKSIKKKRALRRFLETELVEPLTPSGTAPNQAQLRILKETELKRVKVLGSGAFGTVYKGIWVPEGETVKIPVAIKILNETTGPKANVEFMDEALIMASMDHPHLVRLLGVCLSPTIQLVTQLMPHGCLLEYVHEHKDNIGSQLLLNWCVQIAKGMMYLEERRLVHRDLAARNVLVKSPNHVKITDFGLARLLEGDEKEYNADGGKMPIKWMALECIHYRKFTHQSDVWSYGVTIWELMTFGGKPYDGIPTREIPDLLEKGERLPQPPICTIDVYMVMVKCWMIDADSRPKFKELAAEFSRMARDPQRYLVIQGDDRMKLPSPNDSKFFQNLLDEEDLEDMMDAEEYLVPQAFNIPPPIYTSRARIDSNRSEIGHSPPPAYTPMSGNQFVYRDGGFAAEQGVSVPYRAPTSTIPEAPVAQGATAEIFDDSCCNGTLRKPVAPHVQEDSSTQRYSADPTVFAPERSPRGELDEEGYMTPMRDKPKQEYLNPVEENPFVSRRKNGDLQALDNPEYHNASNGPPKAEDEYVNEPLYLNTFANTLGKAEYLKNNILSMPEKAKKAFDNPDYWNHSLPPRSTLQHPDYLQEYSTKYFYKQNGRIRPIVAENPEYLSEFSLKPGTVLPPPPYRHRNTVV", "conditions": "at 1 µM"}, "[14]": {"molecular_target": "Receptor tyrosine-protein kinase erbB-4 (Homo sapiens) (UniProt Q15303)", "conditions": "at 10 µM"}, "[15]": {"molecular_target": "Focal adhesion kinase 1 (Homo sapiens) (UniProt Q05397)", "sequence (Q05397 2-1052 limits assumed)": "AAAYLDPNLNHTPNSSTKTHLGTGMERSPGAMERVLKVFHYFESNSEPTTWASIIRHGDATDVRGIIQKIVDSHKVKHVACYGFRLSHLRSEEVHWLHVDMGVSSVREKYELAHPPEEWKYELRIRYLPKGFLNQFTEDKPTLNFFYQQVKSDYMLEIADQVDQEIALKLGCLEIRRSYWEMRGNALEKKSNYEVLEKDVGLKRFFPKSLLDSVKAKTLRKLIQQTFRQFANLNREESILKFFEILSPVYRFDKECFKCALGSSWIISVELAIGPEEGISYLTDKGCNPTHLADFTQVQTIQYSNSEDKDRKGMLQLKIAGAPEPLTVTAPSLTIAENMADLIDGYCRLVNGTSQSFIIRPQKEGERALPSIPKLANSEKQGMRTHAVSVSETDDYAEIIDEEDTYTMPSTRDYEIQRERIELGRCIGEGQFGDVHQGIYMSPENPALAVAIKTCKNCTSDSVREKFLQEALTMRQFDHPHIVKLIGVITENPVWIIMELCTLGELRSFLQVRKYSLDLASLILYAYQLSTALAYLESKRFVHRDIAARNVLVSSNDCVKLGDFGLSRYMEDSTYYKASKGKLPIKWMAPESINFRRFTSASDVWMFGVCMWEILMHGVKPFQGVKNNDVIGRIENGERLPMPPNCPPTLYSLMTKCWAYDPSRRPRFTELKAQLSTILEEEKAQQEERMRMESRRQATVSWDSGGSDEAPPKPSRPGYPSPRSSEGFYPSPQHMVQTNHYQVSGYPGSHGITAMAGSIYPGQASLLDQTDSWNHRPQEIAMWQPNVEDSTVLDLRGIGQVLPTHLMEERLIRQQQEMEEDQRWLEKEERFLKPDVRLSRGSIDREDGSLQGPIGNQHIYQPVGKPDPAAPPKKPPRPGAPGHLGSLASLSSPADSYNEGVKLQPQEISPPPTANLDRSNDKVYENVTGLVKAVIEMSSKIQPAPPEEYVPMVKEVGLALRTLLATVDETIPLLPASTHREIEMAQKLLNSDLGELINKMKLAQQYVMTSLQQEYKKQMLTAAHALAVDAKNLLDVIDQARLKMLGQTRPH", "conditions": "at 1 µM"}}}
{"smiles": "O=c1cc(N2CCOCC2)oc2c1ccc1ccccc12", "values": [{"measurement": "residual activity", "setting": "[1]", "value": 94, "unit": "%"}, {"measurement": "residual activity", "setting": "[2]", "value": 103, "unit": "%"}, {"measurement": "residual activity", "setting": "[3]", "value": 124, "unit": "%"}, {"measurement": "residual activity", "setting": "[4]", "value": 93, "unit": "%"}, {"measurement": "residual activity", "setting": "[5]", "value": 103, "unit": "%"}, {"measurement": "residual activity", "setting": "[6]", "value": 84, "unit": "%"}, {"measurement": "residual activity", "setting": "[7]", "value": 100, "unit": "%"}, {"measurement": "residual activity", "setting": "[8]", "value": 97, "unit": "%"}, {"measurement": "residual activity", "setting": "[9]", "value": 95, "unit": "%"}, {"measurement": "residual activity", "setting": "[10]", "value": 89, "unit": "%"}, {"measurement": "residual activity", "setting": "[11]", "value": 101, "unit": "%"}, {"measurement": "residual activity", "setting": "[12]", "value": 108, "unit": "%"}, {"measurement": "residual activity", "setting": "[13]", "value": 106, "unit": "%"}, {"measurement": "residual activity", "setting": "[14]", "value": 92, "unit": "%"}, {"measurement": "residual activity", "setting": "[15]", "value": 132, "unit": "%"}]}
